# An excerpt weighted towards active compounds, which were near 3.4% of everything screened.
# IMPase Li inh – IMPase inhibition in cells with lithium potentiation; CHO-M1 cells, IP1 TR-FRET (IP-One), carbachol + lithium; Potency, µM (doses to about 59.4 µM), without a hit: top-dose activity, negative = IMPase inhibition, usual class: inhibitors; 210,000 compounds, 0.35% hits;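 also: IP1 builds up when IMPase is blocked and the TR-FRET signal falls; potency is read from the fitted curve at half-maximal effect; plate controls were basal vehicle for no effect and high inhibitor control for full effect; nearly all actives have a fitted effect of over 50% in size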
#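 Test compounds were applied to CHO-M1 cells previously cultured for 16–30 h at 2000 per well. A small lithium amount accompanied them; after 30 min at 37C, IP1 was quantified by TR-FRET.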
# IMPase cell inh – cell-permeable inhibitors of inositol monophosphatase (IMPase); CHO-M1 cells, IP1 accumulation, HTRF TR-FRET ratio; inhibition (IP1 accumulation), % at 46.1 µM; 120,000 tested, under 10 active; AID 901; active = well fitted curve in the direction sought with a large enough effect in the signal ratio, not every such curve was filed as active; inconclusive = small, poorly fitted or top-dose-only effect, or a change in a side signal; inactive = no such curve, though single readings can be large or run the other way; the % refers to the signal ratio;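 also: cells stimulated with carbachol in lithium chloride buffer; plate controls were DMSO basal wells for no effect and reference inhibitor wells for full effect; higher means more IMPase inhibition seen as more IP1 and lower FRET ratio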
# Target sequence (P97697 whole entry, looked up): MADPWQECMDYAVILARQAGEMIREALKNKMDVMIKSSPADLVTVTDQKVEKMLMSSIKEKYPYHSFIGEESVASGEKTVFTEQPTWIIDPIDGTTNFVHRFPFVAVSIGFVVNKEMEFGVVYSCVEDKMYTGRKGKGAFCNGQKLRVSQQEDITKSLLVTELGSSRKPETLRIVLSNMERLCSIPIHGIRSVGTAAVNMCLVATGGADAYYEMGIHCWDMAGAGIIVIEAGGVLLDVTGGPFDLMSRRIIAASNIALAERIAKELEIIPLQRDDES
#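 Seeded CHO-M1 cells were dosed with compound at up to 46 uM, stimulated with carbachol for 30 min, then lysed in IP-One detection reagents. Higher IP1 lowers the TR-FRET signal.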
# HTT cytoprotect – protects HTT-Q103 PC12 cells, measured by ATP; AID 1471; PC12 HTT-Q103 induced, cytoprotection, ATP luminescence, 40 h; 230,000 compounds, 0.14% hits; Potency, µM (doses to about 56.4 µM), for inactives: cytoprotection (ATP increase), most hits filed as activators; also: potency is read from the fitted curve at half-maximal effect; % of control where 0% means no effect; nearly all actives have a fitted effect of over 45% in size
#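 Compounds were screened for protection of PC12 cells against cell death after tebufenozide induction (100 nM final) of mutant Huntingtin exon 1 (Q103) fused to GFP.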
# PNC inhibitor – inhibitors of perinucleolar compartment assembly. PC3M PTB-GFP, PNC prevalence imaging, 16 h; hits give low values. activity change (PNC), negative = inhibition, % at 10 µM. 140,000 compounds, 3.1% hits;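 active = readout at or below -70, meaning at least 70% loss of cells showing the perinucleolar compartment, a nuclear body marking cancer cells; inconclusive = readout between -30 and a set limit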;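 also: plate controls were DMSO wells for no effect and camptothecin positive control wells for full effect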
#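 Read-out is percentage of cells bearing a perinucleolar compartment, from automated 20x imaging of fixed, Hoechst-stained PC3M PTB-GFP cells. Cells were seeded 4 h, then exposed 16 h to compound (23 nl of library stock) in duplicate plates.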
# NPSR antagonist – antagonists of human neuropeptide S receptor cAMP signaling; Q6W5P4; CHO-NPSR cells, cAMP TR-FRET, antagonist mode; Potency, µM (series often up to 38.3 µM), without a hit: top-dose activity change, negative = inhibition, most hits filed as inhibitors; 220,000 compounds, 1% hits; also: potency is read from the fitted curve at half-maximal effect; % is scaled to controls: 0 for no effect and ±100 for the full control effect; nearly all actives have a fitted effect of over 50% in size
# Target sequence (Q6W5P4 whole entry, looked up): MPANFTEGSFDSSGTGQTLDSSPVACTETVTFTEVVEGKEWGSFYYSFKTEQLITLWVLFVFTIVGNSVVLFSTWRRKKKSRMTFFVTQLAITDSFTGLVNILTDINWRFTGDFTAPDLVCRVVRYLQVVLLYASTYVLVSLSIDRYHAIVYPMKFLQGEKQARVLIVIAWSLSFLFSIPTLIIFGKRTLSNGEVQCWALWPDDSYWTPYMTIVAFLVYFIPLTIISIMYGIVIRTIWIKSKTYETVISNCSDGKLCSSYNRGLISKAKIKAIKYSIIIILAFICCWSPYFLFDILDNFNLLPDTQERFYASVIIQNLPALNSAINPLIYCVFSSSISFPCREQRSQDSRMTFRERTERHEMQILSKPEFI
# HttQ103 aggreg – mutant huntingtin aggregation inhibition | PC12 HttQ103-GFP aggregates, Acumen cytometry, 40 h | Potency, µM (top dose mostly 46.1 µM), for the others: at the highest dose activity change, negative = inhibition, actives largely listed as inhibitors | 220,000 compounds, 1.1% hits; also: potency is read from the fitted curve at half-maximal effect; % is scaled to controls: 0 for no effect and ±100 for the full control effect; nearly all actives have a fitted effect of over 60% in size
#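 Read-out: GFP aggregate count by laser scanning cytometer (488 nm excitation, 500-530 nm emission, 1–25 µm objects >6 SD above background). Cells: PC12, inducible HTTex1-Q103-GFP, 100 nM tebufenozide; compounds titrated.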
# Active calls of the source: *; ? = inconclusive; . = no result shown; ! = a repeat was not active; [ ] = remark or other dose. Unless noted, calls follow the shape of the dose curve; as a rule, active = well fitted curve in the direction sought with a large enough effect; inconclusive = small, poorly fitted or top-dose-only effect, or another doubt; inactive = no such curve, though single readings can be large; an effect the other way counts as inactive or inconclusive.
SMILES,IMPase Li inh,IMPase cell inh,HTT cytoprotect,PNC inhibitor,NPSR antagonist,HttQ103 aggreg
CCCCCC(=O)/C=C/C=C\CCCCCCCC(=O)O,5%,.,-13%,.,.,.
COc1ccc2oc(-c3ccccc3)c(C(N)=O)c2c1,11µM*,3,-17%,0,6%[46.1 µM],-9%
O=C(Oc1c(CN2CCOCC2)cc(Cl)c2cccnc12)c1cccs1,28%,.,-97%[10 µM],.,?,1.3µM*
CCOC(=O)c1cnc(-n2nc(C)cc2C)nc1Nc1ccc(OC)cc1,10%,10,12%[10 µM],6,?,12%
O=C(Nc1cccc(C(F)(F)F)c1)N1CCC(c2nc(-c3ccc(F)cc3)no2)CC1,51%[38.3 µM],8,-16%[10 µM],-12,-17%[46.1 µM],22µM*
COc1ccc(Cc2[nH]n3c(=O)cc(C(C)C)nc3c2-c2ccccc2)cc1,6%,.,-141%,.,-16%,?
CN(N=O)c1ccc(/C=C\c2ccnc3ccccc23)cc1,4%,.,-6%[10 µM],.,.,.
Clc1ccc(Nc2ncnc3c2cnn3-c2ccccc2)cc1,20%[38.3 µM],7,-6%,27,-27%[46.1 µM],3.5µM*
O=c1c2ccccc2nnn1CSc1ccc2ccccc2n1,14%,.,-14%[10 µM],-104*,1%,-3%
COc1ccccc1N1CCN(/N=C/c2c(C)nn(-c3ccccc3)c2C)CC1,7%,5,14%[10 µM],-84*,-18%[46.1 µM],-14%
CCOc1cc(-c2cc(-c3ccc(N)cc3)nc(N)c2C#N)ccc1O,-28%[38.3 µM],-24,18%,66,-9%[46.1 µM],14%
Clc1ccc2c(c1)-c1nnc(Br)n1-c1ccccc1S2,9%,0,-16%[10 µM],-100*,?,7%
Cc1ccc(C)c(/C(O)=C2\C(=O)C(=O)N(CCCN3CCOCC3)C2c2cccnc2)c1 (stereo not drawn),29%[38.3 µM],4,-9%,11,10%[46.1 µM],10%
Cc1ccc2sc(N(CCCN(C)C)C(=O)c3nc4ccccc4s3)nc2c1C,-3%,.,-9%,.,-42%,-7%
Cc1ccc(OCCSCc2nnc(NC(=O)Nc3cccc(Cl)c3)s2)cc1,3%,.,.,?,-33%,8.9µM*
Cc1ccc(-c2[nH]ncc2/C=N/n2c(COc3ccccc3C)nc3ccccc3c2=O)cc1,14%,.,-10%[10 µM],-28,-8%,-3%
O=C(NCc1nnc2c3ccccc3c(-c3ccccc3)nn12)c1ccc(Cl)cc1,13%,.,.,-111*,-17%,-26%
Cc1ccc(/C=C2\SC(=S)N(Cc3ccccc3)C2=O)o1,4%[38.3 µM],1,-11%,-23,-11%[46.1 µM],16%
Cc1ccc2nc(/N=C(\N)NC(=O)NC3CCCCC3)nc(C)c2c1,.,.,-10%[10 µM],.,-55%,-33%[9.22 µM]
CC(C)c1noc2ncc(C(=O)c3cc(Cl)cc(Cl)c3O)cc12,26%[38.3 µM],4,-17%,13,-10%[46.1 µM],11µM*
CCc1ccc(-c2nc(CSCC(=O)N3CCN(c4ncccn4)CC3)c(C)o2)cc1,10%[38.3 µM],6,-2%,-1,8%[46.1 µM],11µM*
CCc1c(O)nc(SCC(=O)Nc2ccc(C)cc2)n(C2CCCCC2)c1=O,-8%[38.3 µM],1,-33%[0.074 µM],-20,?,11µM*
C[C@H]1Cc2c(COc3ccccc3)nc3c(c2CO1)CN(C(=O)c1cccnc1)CC3,-1%,.,-36%[10 µM],.,.,.
CC(Sc1ccccn1)C(=O)Nc1ccc(S(N)(=O)=O)cc1 (stereo not drawn),3%[38.3 µM],-6,22%,-108*,-13%[46.1 µM],-4%
CCN(CC)c1ccc(/C=N/n2nnnc2N)c(O)c1,-2%[38.3 µM],15,-28%,-120*,-6%[46.1 µM],5.6µM*
SMILES,IMPase Li inh,IMPase cell inh,HTT cytoprotect,PNC inhibitor,NPSR antagonist,HttQ103 aggreg
O=C(Nc1ccccc1)Nc1nnc(CSCc2ccccc2Cl)s1,9%,3,5%[10 µM],-88*,-15%,?
Cc1sc2nc(N3CCOCC3)[nH]c(=O)c2c1-c1ccccc1,-7%,.,.,?,-32%,6%
O=C(Nc1ccc(Cl)cc1)N1CCC(c2nc(-c3cccs3)no2)CC1,35%[38.3 µM],11,-12%,?,-28%[46.1 µM],?
C/C(=N\Nc1ccccn1)c1ccc(S(=O)(=O)NCc2ccco2)cc1,5%,.,14%[0.074 µM],-83*,-19%,-12%
COc1cc(C(=O)NNC(=O)NC2CCCCC2)cc(OC)c1OC,13%[38.3 µM],-17[1.84 µM],28%[10 µM],-120*,10%[46.1 µM],6%
O=S(=O)(c1ccc(Cl)c(Cl)c1)c1snnc1-c1ccccc1,50%[38.3 µM],3,-92%,-6,?,?
O=C(Nc1ccccc1C(=O)N1CCCC1)c1ccccc1,9%,5,-16%[10 µM],-119*,3%,3%
CC(C)CNC(=O)CSc1nnc(-c2cccc(S(=O)(=O)N3CCCCC3)c2)o1,?,?,-3%,-128*,-9%[46.1 µM],20%
Cc1ccc(SCC(=O)NCCN2C(=O)CSC2=O)c(C)c1,-1%,-3,-8%[10 µM],-100*,8%[46.1 µM],-6%
CCCCSc1nnc(-c2ccc(C)cc2)c2ccccc12,10%,.,.,32,?,11µM*
CCOC(=O)c1c(NC(=O)CSc2nnc(-c3cccnc3)o2)sc2c1CCC2,13%,-11,10%[10 µM],-100*,-18%[46.1 µM],7%
O=C(Nc1ccc(Oc2c(F)c(F)c(F)c(F)c2F)cc1)OC1CCN2Cc3ccccc3N=C12 (stereo not drawn),.,.,-36%[10 µM],.,2µM*,-6%[9.22 µM]
CCC(=O)N1CCN(c2cc3c(cc2F)c(=O)c(C(=O)O)cn3CC)CC1,.,.,4%[10 µM],.,.,.
O=C(N/N=C/c1cccc([N+](=O)[O-])c1)c1ccc2nc[nH]c2c1,36%[38.3 µM],-8,16%[10 µM],?,-4%[46.1 µM],-15%
O=C(CSc1nc(-c2ccccc2)cs1)NCCN1C(=O)CSC1=O,-4%,.,-14%,.,2%,23%
COc1ccc(C2N=C(N)Nc3nc4ccccc4n32)c(OC)c1OC (stereo not drawn),.,-3,.,.,.,.
CN1CC=C2C(C#N)=C(N)C(C#N)(C#N)C(CCc3ccccc3)C2C1 (stereo not drawn),4%,5,-3%[10 µM],-14,-5%[46.1 µM],-19%
c1cc(-c2nc3ccccc3o2)nc(-c2nc3ccccc3o2)c1,.,.,-4%[10 µM],.,.,.
COc1ccc(NS(=O)(=O)c2ccc3nc(-c4ccccc4)[nH]c3c2)cc1,.,7,.,.,.,.
N[C@@H](Cc1cccc([N+](=O)[O-])c1)C(=O)O,6%,.,-4%[10 µM],.,.,.
N#Cc1cc(Cl)c(N2CCOCC2)cc1C#N,6%[38.3 µM],-4,-6%,14,-8%[46.1 µM],14%
